Screens (PubChem)
12-LOX inh: ALOX12 (human) lipoxygenase inhibition; purified 12hLO, xylenol orange hydroperoxide absorbance; Potency, µM (highest dose often 108 µM), inactives show at the highest dose activity change, negative = inhibition, hits mostly inhibitors; 580,000 tested, 1.1% active; active means well fitted curve in the direction sought with a large enough effect; inconclusive means small, poorly fitted or top-dose-only effect, or another doubt; inactive means no such curve, though single readings can be large; an effect the other way counts as inactive or inconclusive; further: on the % scale 0 is the no-effect control and ±100 the full control effect
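Purified human 12hLO at 150 nM in 25 mM Hepes, 0.01% Triton X-100, pH 7.0, preincubated 15 min at room temperature with compound. Reaction started with 40 uM arachidonic acid, 30 min at room temperature. Hydroperoxide measured by Fe-xylenol orange, 573/405 nm absorbance ratio.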
ClpP mod: qHTS Assay for Activators of ClpP. ATP-dependent Clp protease proteolytic subunit (Bacillus subtilis (strain 168)), P80244. purified B. subtilis ClpP, FRET peptide cleavage, 20 min. Potency, µM (top dose mostly 57.5 µM), for inactives: at the highest dose activity change, negative = active. 340,000 tested, 1.9% active. AID 651965, 2013; active means well fitted falling curve with a large enough effect; inconclusive means small, poorly fitted or top-dose-only effect; inactive means no such curve, though single readings can be large or run the other way; further: the source files actives as falling curves though it sought activators and does not explain the sign; nearly all actives have a fitted effect of over 65% in size
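ClpP 10 microg/mL final, pH 8 Tris/KCl buffer with BSA, glycerol, Tween-20; compound pinned in; FRET-FV substrate; RT 20 min; Ex320/Em430; ΔFRET vs ADEP 5.8 microM, DMSO, no enzyme.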
Rango complex inh: prevents formation of the Rango-importin beta complex. AID 540263. Rango CFP/YFP FRET sensor + importin beta, 45 min. 340,000 tested, 0.031% active. Q14974. Potency, µM (doses to about 92.2 µM), for inactives: at the top dose inhibition of complex formation;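 further: 0% = DMSO wells and 100% = buffer wells lacking importin beta; nearly all actives have a fitted effect of over 15% in size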
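FRET biosensor Rango (snurportin 1 IBB between N-terminal EYFP and C-terminal Cerulean), 50 nM in PBS/1 mM DTT/0.02% Tween-20/0.1% BSA, preincubated 5 min RT with compound; 0.125 microM importin beta added, 45 min RT, CFP/YFP FRET ratio read.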
PTAP TSG101 blk: blocks PTAP/TSG101 interaction to inhibit HIV-1 budding. 340,000 tested, under 10 active. Potency, µM (doses to about 115 µM), for inactives: top-dose activity change, negative = inhibition, most hits filed as inhibitors. Q99816. Fluorescence polarization, FITC-PTAP peptide / Tsg101 binding; active means well fitted inhibition curve with a large enough effect in the main read-out, with a control signal flat, not every such curve was filed as active; inconclusive means small, poorly fitted or top-dose-only effect, or effect the other way, or a change in a side signal; inactive means no such curve, though single readings can be large or run the other way; further: % of control where 0% means no effect
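Tsg101 binding domain (10 uM final) was mixed with compound and a FITC-labeled PTAP peptide (50 nM final) in HEPES pH 7.5 buffer with NaCl, Tween 20, EDTA and TCEP; fluorescence polarization was read after 20 min at r.t.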
TDP1 inh: inhibitors of human tyrosyl-DNA phosphodiesterase TDP1; recombinant TDP1, AlphaScreen DNA substrate cleavage; Potency, µM (doses to about 130 µM), without a hit: at the highest dose activity change, negative = inhibition, most hits filed as inhibitors; 350,000 tested, 0.28% active; active means well fitted curve in the direction sought with a large enough effect; inconclusive means small, poorly fitted or top-dose-only effect, or another doubt; inactive means no such curve, though single readings can be large; an effect the other way counts as inactive or inconclusive; further: on the % scale 0 is the no-effect control and ±100 the full control effect; nearly all actives have a fitted effect of over 40% in size
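Tdp1 1 nM final; 15 min RT w/ cpd; substrate 15 nM, 5 min; beads 10 ug/ml, 10 min; AlphaScreen read. Neg ctrl: no enzyme.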
Rango dissoc inh: inhibition of RanGTP-driven Rango-importin beta dissociation; Biochemical FRET Rango-importin beta, RanGTP-induced dissociation; Potency, µM (series often up to 46.1 µM), for the others: top-dose activity change, negative = inhibition; 340,000 tested, 0.071% active; AID 540253; further: % of control where 0% means no effect; nearly all actives have a fitted effect of over 45% in size
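Two FRET readings bracket the reaction: one 5 min after compound meets Rango–importin beta, another 45 min after RanGTP-RCC1 (0.6 uM Ran, 0.2 uM RCC1, 2 mM GTP) is added. Only the second defines inhibition.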
The depositor's hits bear a star; ? = inconclusive; . = no result given; [ ] = remark or other dose. In the library only some 2.4% were active in any assay of this set; here they are far more common. Unless noted, the call rests on the fitted dose curve. Potency means the concentration at half of the fitted maximal effect.

SMILES | 12-LOX inh | ClpP mod | Rango complex inh | PTAP TSG101 blk | TDP1 inh | Rango dissoc inh
N#Cc1nc(-c2cccc3ccccc23)oc1N1CCCCC1 | 489.5% | ? | -0.2% | 0.1% | 0.0% | -10.8%
COc1ccc(CN2C(=O)C(n3cccc3)c3ccccc32)cc1 (stereo not drawn) | -22.7% | . | . | . | . | .
O=C(CCC1CCCCC1)NCCc1cccnc1 | 0.6% | . | . | . | . | .
CC(=O)NNC(=S)Nc1ccc(Br)cc1 | 40.9% | . | . | . | . | .
CN1Cc2cccn2CC1CNC(=O)c1cccc(F)c1 (stereo not drawn) | 256.0% | . | . | . | . | .
Cc1ccc(S(=O)(=O)N(CC(=O)NCc2ccncc2)c2ccccc2Cl)cc1 | -36.8% | . | . | . | . | .
CCOC(=O)N1CCN(c2nc(=S)n(-c3ccccc3)c(C)c2C(C)=O)CC1 | 31.6µM* | -0.5% | -0.5% | -1.5% | 3.1% | 0.8%
COc1ccc(C2Cn3nnc(-c4nc(-c5ccc(C)c(C)c5)no4)c3CO2)cc1 (stereo not drawn) | 61.2% | . | . | . | . | .
NC(=S)Nc1ccc(S(=O)(=O)c2ccc(NC(N)=S)cc2)cc1 | 39.8µM* | 0.8% | 3.6% | -1.9% | . | -7.0%
O=C1/C(=C/c2ccc(-c3ccc(F)cc3)o2)Cc2ccccc21 | 17.8µM* | . | . | . | . | .
CCOCCCNC(=O)Cn1nc(C)n2c(cc3cc(C)ccc32)c1=O | -8.9% | -9.1% | . | . | 1.0% | .
COc1cc(C(=O)NC2CCCc3c2[nH]c2ccccc32)cc(OC)c1OC (stereo not drawn) | 35.5µM* | . | . | . | . | .
C=CCN(CC=C)Cc1c(C)[nH]c2ccc(C(=O)OCC)cc2c1=O | 2.2% | 28.2µM* | 2.4% | -9.0% | 1.9% | 3.5%
CCc1ccc(NC(=O)c2ccccc2SCC(=O)NCc2ccco2)cc1 | 5.62µM* | . | . | . | . | .
S=C(Nc1cccc2ccccc12)N[C@H]1CO[C@H]2[C@@H]1OC[C@H]2OCc1ccccc1 | 63.1µM* | . | . | . | . | .
CC1=C(C(=O)N2CCOCC2)C(c2ccc(O)cc2)NC(=S)N1 (stereo not drawn) | 11.7% | -0.5% | -0.2% | -0.5% | 1.9% | -1.3%
O=C(NNC(=S)NCc1ccccc1)c1ccc2c(c1)OCO2 | 8.1% | 13.2% | 2.5% | -1.3% | 4.7% | -4.7%
Cn1c(=O)c2c(nc(Nc3cc(Cl)ccc3Cl)n2CC(=O)O)n(C)c1=O | 28.2% | . | . | . | . | .
COC(=O)C(N)Cc1ccc(O)cc1 (stereo not drawn) | 0.0% | 2.6% | 0.3% | -1.5% | -2.0% | 5.6%
COc1ccc(CCN(CC2CCN(C)CC2)C(=O)C2CC23CCC3)cc1 (stereo not drawn) | 55.2% | . | . | . | . | .
CCOC(=O)CNc1c(-c2ccc(O)cc2)nc2ccccn12 | -26.5% | 31.6µM* | 1.6% | -6.3% | 0.0% | 2.9%
CCCCC(=O)NC1CCN(c2cnn(CC3CC3)c(=O)c2)CC1 | 52.4% | . | . | . | . | .
COc1cc(OC)cc(C(=O)Oc2ccc(Cl)c(C)c2)c1 | -22.4% | . | . | . | . | .
O=C1CCNCCCCCCN1 | 63.5% | . | . | . | . | .
CCOC(=O)c1cc(-c2ccccc2)sc1NC(=O)C(C)C | -16.6% | -5.6% | 6.7% | -0.5% | -0.6% | 1.7%
SMILES | 12-LOX inh | ClpP mod | Rango complex inh | PTAP TSG101 blk | TDP1 inh | Rango dissoc inh
CSc1cccc(NC(=O)Cn2c3ncccc3c(=O)n2-c2ccc(C)cc2)c1 | -3.3% | 25.1µM* | . | . | -7.9% | .
CCc1ccc(-c2cc(C(=O)NCc3ccccn3)c3ccccc3n2)cc1 | -14.4% | 14.1µM* | 2.8% | -2.7% | -5.6% | -12.0%
Cc1ccsc1C(=O)N1CCC2(CC1)NC(=O)N(c1cccc(Cl)c1)N2 | 1.26µM* | . | . | . | . | .
COc1ccccc1CCn1c(N)c(C#N)c2nc3ccccc3nc21 | 3.9% | 31.6µM* | ? | -0.1% | 1.1% | ?
O=C1CCN(C(=O)[C@@H](Cc2ccccc2)NC(=O)Nc2ccccc2)CCOCCN1 | 16.5% | . | . | . | . | .
CC(C)(C)Nc1nc(Cl)nc(Nc2ccccc2)n1 | -8.7% | 1.2% | -2.9% | -1.1% | 1.3% | 3.5%
COc1c(CNC(C)c2nnc3n2CCCCC3)c(C)nn1C (stereo not drawn) | 21.6% | . | . | . | . | .
O=C(c1coc(=O)c(Br)c1)N1CCCc2ccccc21 | 7.08µM* | 12.6µM* | ? | -3.5% | . | -32.8%
O=C(c1cccnc1)N1CCCC(n2cc(-c3nc(-c4ccccc4)no3)nn2)C1 (stereo not drawn) | 39.8µM* | . | . | . | . | .
C=C(C)CC1NC2CC(C)(C)C1c1c(Br)ccc(Br)c12 (stereo not drawn) | -12.3% | . | . | . | . | .
CC1CCN(c2oc(-c3cccc4ccccc34)nc2C#N)CC1 | -14.2% | 5.62µM* | -0.7% | 0.0% | 2.4% | 14.3%
N#Cc1c(N)nc2c(c1-c1ccncc1)CCCCC2 | -9.4% | 22.4µM* | 2.4% | -3.5% | 0.0% | 16.4%
COC(=O)C1=CN(C(C)C)C=C(C(=O)OC)C1c1cc2c(cc1Br)OCO2 | ? | 31.6µM* | ? | -1.6% | -6.9% | ?
COc1ccc(/C=N/NC(=O)c2nc(Cl)c(Cl)c(N)c2Cl)cc1COc1ccc(F)cc1F | 0.0% | 7.94µM* | 6.8% | 0.0% | 1.0% | 4.0%
CC(Oc1ccc2ccc(=O)oc2c1)C(=O)Nc1ccc(F)cc1 (stereo not drawn) | 32.3% | . | . | . | . | .
CC(=O)N[C@H]1C[C@@H](c2ccc(-n3cncn3)cc2)O[C@@H](C2CCCCC2)C1 | 20.8% | . | . | . | . | .
COc1cccc(NC(=O)N2CCC(N(C)CCC(C)C)CC2)c1 | 33.3% | . | . | . | . | .
COc1ccc(C)cc1NC(=O)CCS(=O)(=O)c1cc2c3c(c1)CCN3C(=O)CC2 | 17.8µM* | 0.2% | . | . | 10.5% | .
CSc1nsc(/C=C/Nc2ccc(F)cc2)c1C#N | ? | -0.2% | ? | 8.7% | 2.7% | ?
Cc1cccc(/C=N/NC(=O)c2cc3c(s2)-c2ccccc2CC3)c1 | 3.7% | 28.2µM* | 1.5% | -9.8% | 5.6% | -14.5%
O=C(Nc1c(C(=O)Nc2cccc(F)c2)oc2ccccc12)c1ccc2c(c1)OCO2 | 5.5% | 25.1µM* | 0.7% | -1.4% | -3.1% | -0.1%
C=CCn1c(SCC(=O)c2[nH]c(C)c(C(C)=O)c2C)nnc1-c1ccncc1 | 0.0% | 31.6µM* | -0.1% | -2.9% | -9.1% | -2.1%
O=C(Cn1nc(-c2cccs2)ccc1=O)NC1CCCc2c1[nH]c1c(Cl)cccc21 (stereo not drawn) | 55.9% | . | . | . | . | .
